Values joined by “and” are separate entries in the source; they are usually repeats but may differ in a detail not shown here. Equal values may be shown once. Active and inactive are the calls of the source.
Tests used:
[1] = small molecules captured by biotinylated probe aFSTL3 – biochemical, small-molecule microarray, fluorescence 635/667, stem cell growth factor project, primary screen (AID 1064); conditions: higher = more signal;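 also: measures binding of the biotinylated anti-FSTL3 antibody to printed compounds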
[2] = binders from COS7 lysate, DM2A8 probe, primary screen, torsin A project, cell lysate, small-molecule microarray, fluorescence 635/667 (AID 1065); conditions: higher = more signal, COS7 lysate expressing mutant human TOR1A
[3] = small molecules captured by biotinylated probe aFGF2 – biochemical, small-molecule microarray, fluorescence 635/667, stem cell growth factor project, primary screen (AID 1067); conditions: higher = more signal;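 also: measures binding of biotinylated aFGF2 protein to printed compounds on slides; z-score merges feature fluorescence and signal-to-noise across triplicate slides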
[4] = small molecules captured by biotinylated probe aFGF10 – biochemical, small-molecule microarray, fluorescence 635/667, stem cell growth factor project, primary screen (AID 1071); conditions: higher = more signal;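 also: score merges 667 nm spot intensity and signal to noise from triplicate slides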
[5] = molecular target: Neurogenic locus notch homolog protein 2 (Homo sapiens) (UniProt Q04721); assay: small molecules binding Notch2 protein – biochemical, small-molecule microarray, 635 nm fluorescence, stem cell growth factors, primary screen (AID 1073); conditions: higher = more signal
[6] = molecular target: Pro-neuregulin-1, membrane-bound isoform (Homo sapiens) (UniProt Q02297); assay: small molecules binding neuregulin-1 protein – biochemical, small-molecule microarray, fluorescence 635/667, psychiatric disease protein project, primary screen (AID 1075); conditions: NRG1 binding, 635 nm fluorescence, higher = more signal;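 also: score combines 667 nm spot fluorescence with signal to noise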
[7] = test system: Neuregulin-1 EGF-like domain; assay: small molecules binding NRG1 EGF domain – biochemical, small-molecule microarray, 635 nm fluorescence, primary screen (AID 1081); conditions: higher = more signal;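 also: binding of the protein to compounds printed on small-molecule microarray slides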
[8] = FRG1 expression reporter modulators in myotubes – cell-based, C2C12 myotubes, firefly/Renilla luciferase, luminescence, FRG1 inhibition for FSHD, primary screen (AID 1084); conditions: FRG1 promoter luciferase, higher = more signal, called active from +8 up or from −8 down
[9] = small molecules captured by biotinylated probe aFST – biochemical, small-molecule microarray, fluorescence 635/667, stem cell growth factor project, primary screen (AID 1086); conditions: higher = more signal;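 also: score merges 667 nm fluorescence with signal-to-noise of each printed compound spot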
[10] = binders of probe aHhip on microarray, primary screen, stem cell growth factor project, biochemical, small-molecule microarray, fluorescence 635/667 (AID 1087); conditions: higher = more signal;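 also: score merges spot fluorescence at 667nm with spot signal to noise ratio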

Pro-neuregulin-1, membrane-bound isoform (Homo sapiens), sequence (Q02297 whole entry, looked up, the tested form may be a part, canonical isoform): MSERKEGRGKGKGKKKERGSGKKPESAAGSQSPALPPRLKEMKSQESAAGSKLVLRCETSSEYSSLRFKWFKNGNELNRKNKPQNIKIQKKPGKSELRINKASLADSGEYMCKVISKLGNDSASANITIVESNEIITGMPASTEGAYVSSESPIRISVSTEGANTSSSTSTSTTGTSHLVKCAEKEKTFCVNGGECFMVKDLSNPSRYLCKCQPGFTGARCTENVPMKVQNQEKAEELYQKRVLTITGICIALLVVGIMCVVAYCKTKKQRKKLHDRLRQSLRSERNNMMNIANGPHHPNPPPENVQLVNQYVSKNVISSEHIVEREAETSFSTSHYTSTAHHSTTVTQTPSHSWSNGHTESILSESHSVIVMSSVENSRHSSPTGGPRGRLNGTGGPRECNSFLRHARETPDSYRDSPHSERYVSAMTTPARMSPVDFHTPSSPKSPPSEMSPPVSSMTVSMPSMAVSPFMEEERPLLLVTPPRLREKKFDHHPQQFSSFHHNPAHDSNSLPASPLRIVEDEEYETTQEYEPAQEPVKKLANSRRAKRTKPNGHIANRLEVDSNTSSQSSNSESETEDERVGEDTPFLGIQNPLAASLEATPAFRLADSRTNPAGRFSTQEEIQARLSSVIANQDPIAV
Neurogenic locus notch homolog protein 2 (Homo sapiens), sequence (Q04721 whole entry, looked up, canonical isoform): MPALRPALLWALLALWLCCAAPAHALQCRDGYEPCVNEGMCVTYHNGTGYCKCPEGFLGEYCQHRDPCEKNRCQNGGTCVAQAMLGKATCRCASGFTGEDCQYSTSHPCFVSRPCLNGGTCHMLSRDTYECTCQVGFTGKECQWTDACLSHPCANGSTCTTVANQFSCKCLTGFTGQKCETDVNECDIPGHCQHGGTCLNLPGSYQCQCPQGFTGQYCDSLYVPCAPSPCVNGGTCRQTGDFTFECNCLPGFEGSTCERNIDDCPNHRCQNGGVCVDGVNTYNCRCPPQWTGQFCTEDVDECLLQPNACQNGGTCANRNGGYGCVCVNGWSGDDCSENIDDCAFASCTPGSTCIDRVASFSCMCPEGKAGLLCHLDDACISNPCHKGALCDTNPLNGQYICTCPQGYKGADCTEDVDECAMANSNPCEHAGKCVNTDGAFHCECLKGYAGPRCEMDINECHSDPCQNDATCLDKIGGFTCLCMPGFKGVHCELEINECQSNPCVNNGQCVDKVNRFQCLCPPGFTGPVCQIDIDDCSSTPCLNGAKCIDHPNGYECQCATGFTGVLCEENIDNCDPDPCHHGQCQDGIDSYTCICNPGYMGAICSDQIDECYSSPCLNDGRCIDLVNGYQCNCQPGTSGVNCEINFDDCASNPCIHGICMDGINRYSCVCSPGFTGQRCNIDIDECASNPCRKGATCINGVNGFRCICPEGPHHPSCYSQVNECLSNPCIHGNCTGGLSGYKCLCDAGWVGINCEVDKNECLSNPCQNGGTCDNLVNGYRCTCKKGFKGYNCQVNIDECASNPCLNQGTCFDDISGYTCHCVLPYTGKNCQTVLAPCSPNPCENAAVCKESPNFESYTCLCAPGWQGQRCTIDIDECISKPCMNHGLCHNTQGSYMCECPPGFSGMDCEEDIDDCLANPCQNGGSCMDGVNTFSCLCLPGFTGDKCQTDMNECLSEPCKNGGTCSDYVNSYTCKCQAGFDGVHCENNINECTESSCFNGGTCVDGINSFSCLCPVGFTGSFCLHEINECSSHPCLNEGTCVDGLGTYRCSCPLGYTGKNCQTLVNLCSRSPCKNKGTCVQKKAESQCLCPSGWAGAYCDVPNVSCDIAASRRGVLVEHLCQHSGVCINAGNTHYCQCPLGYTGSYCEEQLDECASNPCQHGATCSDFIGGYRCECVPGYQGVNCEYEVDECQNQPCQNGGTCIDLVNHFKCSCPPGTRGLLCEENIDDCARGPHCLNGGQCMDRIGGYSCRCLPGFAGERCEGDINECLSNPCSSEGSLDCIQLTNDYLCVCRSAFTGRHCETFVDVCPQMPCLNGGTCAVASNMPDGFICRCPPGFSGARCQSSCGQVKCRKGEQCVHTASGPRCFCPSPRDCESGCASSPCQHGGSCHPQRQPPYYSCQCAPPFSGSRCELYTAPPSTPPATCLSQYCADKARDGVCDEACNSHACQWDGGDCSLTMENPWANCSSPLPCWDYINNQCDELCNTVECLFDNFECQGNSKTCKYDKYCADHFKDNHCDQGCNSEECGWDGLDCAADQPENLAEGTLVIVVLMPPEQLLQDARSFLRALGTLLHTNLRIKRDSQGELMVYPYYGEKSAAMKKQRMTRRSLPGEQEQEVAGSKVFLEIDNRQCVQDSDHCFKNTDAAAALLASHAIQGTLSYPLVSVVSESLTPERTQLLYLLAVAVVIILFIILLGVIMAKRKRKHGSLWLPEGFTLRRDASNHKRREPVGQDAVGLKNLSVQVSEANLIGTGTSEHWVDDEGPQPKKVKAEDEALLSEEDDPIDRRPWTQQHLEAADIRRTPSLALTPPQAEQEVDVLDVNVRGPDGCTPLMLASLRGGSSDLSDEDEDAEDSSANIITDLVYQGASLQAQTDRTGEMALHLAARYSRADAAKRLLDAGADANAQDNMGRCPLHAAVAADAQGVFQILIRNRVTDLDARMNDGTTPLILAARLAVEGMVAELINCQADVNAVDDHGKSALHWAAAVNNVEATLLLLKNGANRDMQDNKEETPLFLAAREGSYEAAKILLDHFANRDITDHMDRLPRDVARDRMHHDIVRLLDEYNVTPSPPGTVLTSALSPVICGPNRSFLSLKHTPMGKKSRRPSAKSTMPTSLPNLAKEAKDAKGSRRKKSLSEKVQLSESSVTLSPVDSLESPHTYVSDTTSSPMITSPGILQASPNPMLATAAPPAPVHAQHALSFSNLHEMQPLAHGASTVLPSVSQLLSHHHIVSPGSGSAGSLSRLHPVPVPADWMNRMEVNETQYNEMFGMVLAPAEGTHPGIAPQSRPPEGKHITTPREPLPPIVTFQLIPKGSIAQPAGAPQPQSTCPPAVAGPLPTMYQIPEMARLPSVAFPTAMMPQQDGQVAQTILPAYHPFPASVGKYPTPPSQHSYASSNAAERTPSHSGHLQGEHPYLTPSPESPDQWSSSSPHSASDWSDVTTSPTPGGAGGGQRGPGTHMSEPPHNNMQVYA

| SMILES | composite z-score [1] | composite z-score [2] | composite z-score [3] | composite z-score [4] | composite z-score [5] | composite z-score [6] | composite z-score [7] | z-score [8] | composite z-score [9] | composite z-score [10] |
| --- | --- | --- | --- | --- | --- | --- | --- | --- | --- | --- |
| CCN1C(=O)[C@H]2[C@H]3[C@H](O)[C@H](O)CC(=NOC)[C@@H]3CC[C@H]2C1=O | 0.206 | -0.604 | -0.1 | 0.369 | -0.422 | -0.319 | -0.817 | -0.898 (inactive) | -0.221 | 0.0024 |
| COC(=O)C1=C(C)N(Cc2ccccc2)[C@]23O[C@](C(=O)OC)(C(=O)N2[C@@H]1c1ccccc1)[C@@H](C(=O)OC)[C@H]3C(=O)OC | 0.202 and -0.441 | -0.295 and -0.1 | -0.112 and -0.0712 | -0.204 and 0.255 | -0.481 and 0.25 | 0.943 and -0.386 | 0.393 and 0.208 | -0.125 (inactive) and -0.101 (inactive) | -0.243 and -0.0583 | -0.137 and -0.189 |
| C[C@@H](ON=C1[C@H]2CCn3c(=O)n(-c4ccccc4)c(=O)n3[C@H]2[C@H](O)[C@@H]2O[C@H]12)c1cn([C@H](CO)Cc2ccccc2)nn1 | -0.289 | 0.316 | -0.113 | 0.449 | 0.308 | 0.11 | 0.536 | 0.887 (inactive) | 0.0701 | -0.64 |
| COC(=O)C1=C(C)N(Cc2ccccc2)C2=C3C(=O)N(C)C(=O)[C@@H]3[C@@](O)(C(=O)OC)C(=O)N2[C@@H]1c1ccccc1 | -0.0472 and -0.448 | 0.131 and 0.375 | -0.0301 and -0.0158 | 0.721 and 0.128 | 0.356 and 0.415 | -0.239 and -0.0154 | -0.322 and -0.0698 | 0.121 (inactive) and -0.811 (inactive) | 0.224 and -0.114 | 0.251 and -0.0645 |
| CC(CO)N1C(=O)[C@@H]2C3C(=O)OCCC=C[C@H]3OC23C=CCN(c2ccc(Cl)cc2)C(=O)[C@@H]13 (stereo not given in full) | 0.982 and -0.0072 | -0.821 and -1.3 | -0.0959 and -0.159 | -0.556 and -0.282 | -0.709 and 0.149 | -0.618 and 2 | 0.923 and 1.44 | 0.741 (inactive) and 1.08 (inactive) | -0.91 and 0.118 | 0.0053 and 0.0092 |
| C=CCN(C(=O)C1N(C(C)(C)CO)C(=O)C2C(C(=O)O)C3C=CC21O3)c1ccc(OC)cc1 (stereo not given) | 1.84 and 1.41 | -1.16 and -1.03 | -0.237 and -0.195 | -1.49 and -0.243 | -1.71 and -1.79 | -0.16 and -1.32 | 0.493 and -0.364 | 1.63 (inactive) and -0.0127 (inactive) | -0.898 and -1.25 | -0.169 and -0.204 |
| CCCNC(=O)OC[C@H]1O[C@H](CCON=C(C)CCC(=O)OC[C@H]2O[C@H](C#Cc3ccccc3)C=C[C@@H]2Oc2ccc(C)cc2)C=C[C@@H]1Oc1ccc(OC)cc1 | 0.0836 | -0.115 | -0.124 | -0.187 | -0.0132 | -0.21 | -0.861 | 0.751 (inactive) | -0.244 | 1.27 |
| CCOC(=O)C[C@H]1[C@H](OC(=O)c2ccccc2-c2ccccc2)[C@@H](NC(=O)Cc2ccc(OC)cc2)c2cc(OCCCO)ccc2N1C(=O)Cc1ccc(OC)cc1 | 0.169 and 0.18 | 0.22 and 0.0916 | 0.0811 and -0.0737 | 0.473 and -0.0644 | -0.386 and -0.0483 | 0.621 and -0.428 | 0.927 and -0.835 | -0.848 (inactive) and -0.382 (inactive) | 0.492 and 0.0474 | -0.0994 and -0.199 |
| COC(=O)[C@@]1(Cc2ccccc2)[C@H]2c3cc(C(=O)N(C)C)n(Cc4ccc(C)c(F)c4F)c3C[C@H]2CN1C(=O)c1ccccc1 | 1 and 0.986 | -0.481 and 0.787 | 0.162 and 0.639 | 0.384 and 0.451 | 1.5 and 1.71 | 1.39 and 1.48 | 1.39 and 1.12 | 3.35 (inactive) and -0.497 (inactive) | 0.705 and 2.39 | 0.176 and 0.567 |
| C[C@@]1([C@@H](NC(=O)Cc2ccccc2)c2ccc(-c3ccccc3)cc2)C[C@H]1C1CCCCC1 | 1.12 and 2.03 and -0.0771 | 0.528 and 0.149 and 0.36 | 0.611 and 0.674 and -0.218 | 0.602 and 0.59 and 0.392 | 0.866 and 0.815 and 0.536 | 1.41 and 0.96 and 0.841 | 0.911 and 0.56 and 0.909 | -1.2 (inactive) and -0.806 (inactive) and 1.29 (inactive) | 0.57 and 2.41 and 1.59 | 0.319 and 2.76 and -0.609 |
| C=CCN(Cc1ccccc1)C(=O)C1N(C(C)(C)CO)C(=O)C2C(C(=O)O)C3C=CC21O3 (stereo not given) | 0.666 and 0.391 | 2.08 and -1.13 | -0.206 and 0.511 | -2.12 and -0.387 | -2.15 and -1.36 | -1 and -0.987 | -0.372 and 0.11 | 0.551 (inactive) and 0.312 (inactive) | -0.847 and -1.28 | -0.274 and -0.169 |
| CCOC(=O)c1ccc(NC(=O)O[C@H]2[C@H](OC(=O)Nc3ccccc3)[C@H](OC(=O)Nc3ccccc3)[C@@H](OC)O[C@@H]2CO)cc1 | 0.496 and 0.0126 | 1.19 and 1.58 | 0.171 and 0.0495 | 1.2 and 0.986 | 1.44 and 0.73 | 1.68 and 1.8 | 1.3 and 1.35 | 0.822 (inactive) and -1.03 (inactive) | 1.18 and 0.937 | -0.24 and -0.141 |
| CCCC[C@@H]1CN2[C@@H](CC[C@@H](C)[C@@H]2c2ccc(Br)cc2)C(=O)O1 | -0.519 and -0.353 | 0.191 and 0.217 | -0.111 and -0.0736 | 0.458 and 0.656 | 0.333 and 0.493 | 0.48 and 0.847 | 0.602 and 0.965 | 0.427 (inactive) and -0.286 (inactive) | 0.0218 and 0.0109 | -0.142 and -0.306 |
| COC(=O)[C@H](C)NC(=O)CCC1CC(OC(=O)NCCc2ccc(F)cc2)CC2(CCCC(COC(=O)NCCCN3CCCC3=O)O2)O1 (stereo not given in full) | -0.78 | 0.267 | -0.0358 | 0.404 | 1.25 | 0.623 | 1.2 | 0.434 (inactive) | 0.367 | 0.0373 |
| CC(C)=NO[C@@H](C)c1cc(-c2c(C)cc(C)cc2C)no1 | 1.18 | -0.146 | -0.135 | 0.0794 | -0.243 | -0.0227 | -0.304 | 0.122 (inactive) | -0.163 | 0.0854 |
| CCOC(=O)[C@@H]1CC=C2CC1C(=O)N1CCC[C@@H]1[C@H]2O[Si](C)(C)C(C)(C)C (stereo not given in full) | -0.116 and -0.386 | -0.323 and -0.427 | -0.157 and -0.282 | -0.833 and -1.22 | -1.16 and -1.46 | -0.653 and -0.709 | -1.69 and -0.727 | 0.678 (inactive) and -1.08 (inactive) | -0.0907 and -1.25 | -0.0994 and -0.252 |

From PubChem BioAssay
